{
  "source": "PubChem BioAssay AID488890",
  "about": "(Southern Research Specialized Biocontainment Screening …, 2010)",
  "note": "About 1,300 (0.41%) of roughly 320,000 compounds were called active. Another 3% or so got no clear call; they are omitted. How the calls were made is not given here. The list is a sample of the results. Results with a measured potency or affinity are listed apart.",
  "data": [
    {"experiment": "growth inhibition of non-replicating M. tuberculosis (AID 488890);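 further: plate controls were DMSO cells for no effect and high antibiotic wells for full effect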", "settings": "Mycobacterium tuberculosis non-replicating, at 25 µM, stronger effect = higher value", "units": {"inhibition": "%"}, "values": [
      {"smiles": "COc1cccc(C2C(C(=O)OC(C)C)=C(C)N=c3s/c(=C\\c4ccc(C(=O)O)cc4)c(=O)n32)c1", "note": "(stereo not given)", "inhibition": -6.22},
      {"smiles": "COc1ccc(NC(=S)N2CCNC(=O)C2CC(=O)Nc2cccc(Cl)c2C)cc1", "note": "(stereo not given)", "inhibition": 51.6},
      {"smiles": "CC(=O)Nc1ccc(N=Nc2c(C)[nH]n(C(N)=S)c2=O)cc1", "inhibition": -7.76},
      {"smiles": "Cc1ccc([N+](=O)[O-])cc1N=Nc1c(C)[nH]n(C(N)=S)c1=O", "inhibition": -4.79},
      {"smiles": "CCN(CC)S(=O)(=O)c1ccc(N=Nc2c(C)[nH]n(C(N)=S)c2=O)cc1", "inhibition": -7.96},
      {"smiles": "CC(=O)N(C)c1ccc(N=Nc2c(C)[nH]n(C(N)=S)c2=O)cc1", "inhibition": -34.4},
      {"smiles": "O=C(Cn1nc(Cc2cccnc2)c2ccccc2c1=O)N1CCN(c2ccccn2)CC1", "inhibition": 2.03},
      {"smiles": "Cc1ccccc1CNC(=O)C(=O)NCC1OCCCN1S(=O)(=O)c1ccc(F)cc1C", "note": "(stereo not given)", "inhibition": 16.5},
      {"smiles": "Cc1cc(C)n2nc(SCC(=O)c3cc(C)n(-c4cc(C)on4)c3C)nc2n1", "inhibition": 35.9},
      {"smiles": "NC(=O)NCC12CC3CC(CC(C3)C1)C2", "inhibition": -1.98},
      {"smiles": "CNC(=O)COc1ccc(S(=O)(=O)N2CCCC2)cc1", "inhibition": -27.9},
      {"smiles": "O=C(O)COc1ccc(S(=O)(=O)N2CCCC2)cc1", "inhibition": -9.2},
      {"smiles": "COc1cccc(-c2cn(-c3cccc(C(F)(F)F)c3)c(=S)[nH]2)c1", "inhibition": 5.54},
      {"smiles": "COC(=O)c1ccc2nccnc2c1", "inhibition": -20.4},
      {"smiles": "Cc1cccc(OC(=O)c2cccnc2)c1", "inhibition": 74.1},
      {"smiles": "CN(Cc1ccccc1)C(=O)c1ccc(NC(=O)c2ccccc2)cc1", "inhibition": -0.423},
      {"smiles": "Cn1c(-c2ccccc2)cc2ccccc21", "inhibition": -0.86},
      {"smiles": "CCOc1c(C(N)=O)cc([N+](=O)[O-])cc1[N+](=O)[O-]", "inhibition": 7.1},
      {"smiles": "Cc1ccc(CNc2ccc([N+](=O)[O-])cc2C(N)=O)cc1", "inhibition": -0.61},
      {"smiles": "COc1ccc(CCNC(=O)c2cc3cc(F)ccc3nc2C)cc1OC", "inhibition": 2.52},
      {"smiles": "O=C(O)CCCN=CC1=C(O)CNC1=O", "inhibition": 2.02},
      {"smiles": "COc1ccccc1-c1coc2cc(OC(=O)/C=C/c3ccccc3)ccc2c1=O", "inhibition": 33.4},
      {"smiles": "COc1ccc(-c2oc3ccccc3c(=O)c2OC(C)=O)cc1", "inhibition": 64.7},
      {"smiles": "COc1ccc(-c2oc3ccccc3c(=O)c2OCC(=O)O)cc1", "inhibition": 6.78},
      {"smiles": "CCOc1ccccc1Oc1coc2cc(OCC(=O)O)ccc2c1=O", "inhibition": -6.12},
      {"smiles": "COc1ccccc1-c1coc2cc(OC(=O)N3CCOCC3)ccc2c1=O", "inhibition": 17.2},
      {"smiles": "COc1ccccc1Oc1coc2cc(OCC(N)=O)ccc2c1=O", "inhibition": 32.8},
      {"smiles": "CCC(=O)NCCNc1ccc([N+](=O)[O-])cn1", "inhibition": -5.26},
      {"smiles": "Cc1onc(C(N)=O)c1C(=O)Nc1ncc(C(F)(F)F)cc1Cl", "inhibition": -30.8},
      {"smiles": "Cc1ccc(C(=O)N2CCN(c3ccccc3F)CC2)cc1NC1=NC2CS(=O)(=O)CC2S1", "note": "(stereo not given)", "inhibition": -2.79},
      {"smiles": "CC(Cc1cccs1)NC(=O)c1cccs1", "note": "(stereo not given)", "inhibition": 75.3},
      {"smiles": "CC(Cc1cccs1)NC(=O)Nc1cccc(Cl)c1", "note": "(stereo not given)", "inhibition": 48.3},
      {"smiles": "CNc1ccc(C2(O)C(=O)c3ccccc3C2=O)cc1", "inhibition": 50.8},
      {"smiles": "CCN(c1ccc(NC(=O)COC(=O)c2ccc(S(=O)(=O)N3CCCC3)cc2)cc1)C(C)C", "inhibition": 11.1},
      {"smiles": "COC(=O)/C(=C1/Oc2ccc(C(C)(C)C)cc2S1)C(F)(F)F", "inhibition": 32.3},
      {"smiles": "COC(=O)/C(=C1/Oc2ccc(C)cc2S1)C(F)(F)F", "inhibition": 6.15},
      {"smiles": "CC(=O)c1cccc(NC(=O)CN(C)S(=O)(=O)c2ccccc2)c1", "inhibition": 1.23},
      {"smiles": "CC[C@H](C)[C@H](NC(=O)[C@H](Cc1ccc(O)cc1)NC(=O)[C@@H](N)C(C)C)C(=O)N[C@@H](Cc1cnc[nH]1)C(=O)N1CCC[C@H]1C(=O)N[C@@H](Cc1ccccc1)C(=O)O", "inhibition": -4.04},
      {"smiles": "CN(C)S(=O)(=O)c1ccc(N2CCCC2)c(C(=O)NNC(=O)c2ccccc2)c1", "inhibition": 37.4},
      {"smiles": "COc1cc(/C=N/Nc2nc(C)cc(C)n2)ccc1OC(=O)c1ccco1", "inhibition": 23.8},
      {"smiles": "O=c1oc(-c2cccs2)nc2ccc(Cl)cc12", "inhibition": 79.1},
      {"smiles": "O=c1cc(-c2cccs2)oc2ccc(Cl)cc12", "inhibition": 19.9},
      {"smiles": "CC(NC(=O)CCNC(=O)c1ccco1)c1ccccc1", "note": "(stereo not given)", "inhibition": -4.55},
      {"smiles": "CCCCCC1CC(CC(=O)Nc2ccc([N+](=O)[O-])cc2)C(=O)O1", "note": "(stereo not given)", "inhibition": 29.9},
      {"smiles": "CCCCCCC1CC(CC(=O)Nc2ccc([N+](=O)[O-])cc2)C(=O)O1", "note": "(stereo not given)", "inhibition": 46},
      {"smiles": "OCCCC1CCCN(Cc2cn[nH]c2-c2ccc(F)cc2F)C1", "note": "(stereo not given)", "inhibition": -4.41},
      {"smiles": "COc1ccc(CC(=O)Nc2ccc(N3CCCCC3)cc2)cc1", "inhibition": 10.3},
      {"smiles": "O=C(O)Cc1ccc(NC(=O)Nc2ccc3c(c2)OCO3)cc1", "inhibition": -6.44},
      {"smiles": "CC1=NN(Cc2cc(C(C)(C)C)c(O)c(C(C)(C)C)c2)C(=O)C1", "inhibition": -2.66},
      {"smiles": "CC(C)(C)c1cc(CN2CCCCC2)cc(C(C)(C)C)c1O", "inhibition": 16.6},
      {"smiles": "OCCN1CCN(Cc2ccc3ccccc3c2)CC1", "inhibition": 0.76},
      {"smiles": "OC1CCN(Cc2cccc(Oc3ccccc3)c2)CC1", "inhibition": -6.53},
      {"smiles": "OC1CCN(Cc2ccc3ccccc3c2)CC1", "inhibition": 12.5},
      {"smiles": "CC(C)(C)c1cc(C(=S)N2CCN(CCO)CC2)cc(C(C)(C)C)c1O", "inhibition": 19.5},
      {"smiles": "COCCCn1c(C)nnc1SCC(=O)NNC(=O)COc1ccc(Cl)cc1", "inhibition": 0.75},
      {"smiles": "CSc1ccccc1C(=O)NCCSC(C)(C)C", "inhibition": -2.18},
      {"smiles": "COc1ccccc1NC(=O)COc1ccc(/C=N/NC(=O)CSCc2cc(C)cc(C)c2)cc1", "inhibition": 8.98},
      {"smiles": "CN(C)c1ccc(C(=O)Nc2ccc(O)c3c(=O)cc(-c4ccccc4Cl)oc23)cc1", "inhibition": 7.25},
      {"smiles": "O=C(Cn1cncn1)c1ccc(Cl)cc1", "inhibition": -4.45},
      {"smiles": "CC1=NN(C(=O)COc2ccccc2)C(O)(c2cccnc2)C1", "note": "(stereo not given)", "inhibition": -18.8},
      {"smiles": "CCC1=NN(C(=O)COc2ccccc2C)C(O)(c2ccncc2)C1", "note": "(stereo not given)", "inhibition": -19},
      {"smiles": "CC1=NN(C(=O)Cc2ccccc2)C(O)(c2ccccc2)C1", "note": "(stereo not given)", "inhibition": 7.51},
      {"smiles": "CCOC(=O)N1N=C(C)CC1(O)c1ccc(Cl)cc1", "note": "(stereo not given)", "inhibition": -5.02},
      {"smiles": "COc1ccc(C(=O)Nc2ccc3nc(N4CCN(C)CC4)cc(C)c3c2)c(OC)c1", "inhibition": 76},
      {"smiles": "CCc1nonc1NC(=O)c1oc2ccc(F)cc2c1C", "inhibition": -7.95},
      {"smiles": "CN1CCN(S(=O)(=O)c2ccc(NS(=O)(=O)c3ccccc3)cc2)CC1", "inhibition": 2.91},
      {"smiles": "CC1CC(C)CN(C(=O)c2ccc(S(=O)(=O)N3CCCC3)cc2)C1", "note": "(stereo not given)", "inhibition": 62.4},
      {"smiles": "Cc1cc(C(F)(F)F)nc(SCC(=O)c2cccc([N+](=O)[O-])c2)n1", "inhibition": 14.9},
      {"smiles": "O=C(COC(=O)c1ccc(Cl)c(S(=O)(=O)N2CCOCC2)c1)NCc1ccco1", "inhibition": -2.49},
      {"smiles": "O=C(Cc1ccc(-c2ccccc2)cc1)OCC(=O)N1CCCC1=O", "inhibition": 16.6}
    ]}
  ]
}
